A short description of experiment [1]: stimulators of nuclear beta-catenin in C2C12, primary screen, imaging, WNT3A-conditioned medium, mouse C2C12, NPC library (AID 1117326; in the data active = nuclear beta-catenin stimulation mostly above about 4.2%, no sharp cut-off; inactive = mostly below about 10%). The settings on record: stronger effect = higher value.
A short description of experiment [2]: stimulators of insulin release from INS-1E, primary screen, cell-based, 5 mM glucose, NPC library (AID 1117329;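 active = compound raises insulin release from rat beta cells at 5 mM glucose, no numeric limit stated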). The settings on record: rat INS-1E insulin secretion, at 10 µM, stronger effect = higher value.
Experiment [3] in a line: growth inhibition of GSK3B-pretreated HCT116 cells – cell-based, CellTiter-Glo, 0.2 to 20 µM (AID 1117336;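 active = compounds lowering colon cancer cell viability after pretreatment blocking the GSK3B kinase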). The settings on record: HCT116 viability after GSK3B inhibitor, at 20 µM, stronger effect = higher value. (In general: ATP-based viability assays read luminescence as a measure of living cells.)
Experiment [4] can be described thus: inhibition of endothelial tube formation, primary screen, imaging, VEGF stimulated, CD31 staining, tube area, NPC library (AID 1117340;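 active = compound that reduces growth-factor-driven endothelial tube area in a mixed cell culture, no cutoff stated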). The settings on record: VEGF-stimulated ADSC/ECFC co-culture, at 10 µM, stronger effect = higher value.
Experiment [5] can be described thus: glucagon-like peptide 1 release enhancers, primary assay, NCI-H716 cell line, NPC library (AID 1117341;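 active = compound raises GLP1 secretion from the human gut endocrine cells, with no numeric limit stated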). The settings on record: NCI-H716 cells, at 10 µM, stronger effect = higher value.
Experiment [6] is described as follows: HCT116 colon cancer cell growth inhibition, primary screen, CellTiter-Glo luminescence, NPC library (AID 1117342;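 active = compounds that lower survival of HCT116 colon cancer cells in the luminescence readout, no numeric limit stated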). The settings on record: at 20 µM (top of the series).
Experiment [7] is described as follows: CellTiter-Glo luminescent readout of SW480 viability loss, NPC library primary (AID 1117343;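 active = compounds that lower viability of the colon cancer cells in the luminescence readout, with no numeric limit stated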). The settings on record: CellTiter-Glo luminescence; at 20 µM (top of the series) unless noted.
The nature of experiment [8]: decreased DLD-1 cellular survival, CellTiter-Glo luminescent readout, NPC compound collection, primary HTS (AID 1117346;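 active = compounds that lower survival of DLD-1 colon cancer cells in the luminescence readout, no cutoff given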). The settings on record: DLD-1 viability, CellTiter-Glo luminescence; at 20 µM (top of the series).
The subject of experiment [9] is Aerobactin synthetase IucA (Klebsiella pneumoniae). The experiment can be described thus: IucA aerobactin synthetase inhibitors, biochemical, Tocris library, absorbance (AID 1345561; call rule not given here;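 note: 100% = enzyme without compound and 0% = no enzyme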). The settings on record: purified IucA enzyme assay, absorbance (OD) read-out; stronger effect = lower value;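 tested at 8 µM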.
Experiment [10] in a line: sensitizers of A549 cells to miR-34 induction, primary screen, imaging, A549 dox-inducible miR-34, nuclei and caspase counts (AID 1347080). The settings on record: A549 miR-34 inducible, Hoechst nuclei count, 48 h.
Experiment [11] is described as follows: viability rescue of complex I mutant cybrids, primary screen, cell-based, galactose medium, ATP luminescence (AID 1645843;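 active = z-score of at least 1.8 in each of two replicates, scored against plate mean and spread of sample wells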;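 note: positive z means more ATP and so rescue of galactose-driven cybrid death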). The settings on record: complex I mutant cybrid cells, 72 h, stronger effect = higher value.
Experiment [12] is described as follows: liver-stage malaria parasite growth inhibition, primary screen, cell-based, HepG2, luciferase luminescence, HepG2 viability (AID 624349; in the data active = parasite load remaining mostly below about 12%, no sharp cut-off; inactive = mostly above about 10%;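 note: 100% = mean of DMSO negative control wells on the same plate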). The settings on record: P. berghei liver stage in HepG2, luciferase luminescence, concentration not given here; parasite load remaining: stronger effect = lower value; viability: measured here: HepG2 viability without parasites.
Experiment [13] in a line: survival rescue of mitochondrial mutant cells in low glucose, primary screen, MELAS cybrids, Rieske KO mouse fibroblasts, CellTiter-Glo (AID 1508586;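 active = mean z-score across replicates of 1.96 or higher in either the MELAS or the Rieske mutant cell line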;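 note: z relative to plate mean and SD of compound and empty wells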).
Experiment [14] can be described thus: growth inhibition of DIPG glioma cells, dose response, cell-based, SU-DIPG-XIII, MIPE4.0, CellTiter-Glo, qHTS (AID 1347061; cut-off not given, nearly all actives have AC50 up to about 37 µM;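 note: cells exposed to compound for 48 hours before readout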). The settings on record: SU-DIPG-XIII viability, CellTiter-Glo ATP luminescence.
A short description of experiment [15]: growth inhibition of DIPG glioma cells, dose response, cell-based, JHH-DIPG-1, MIPE4.0, CellTiter-Glo, qHTS (AID 1347062; cut-off not given, nearly all actives have AC50 up to about 27 µM). The settings on record: JHH-DIPG-1 viability, CellTiter-Glo ATP luminescence.
A short description of experiment [16]: viability loss in pontine glioma line – cell-based, SU-DIPG-XXV, MIPE5.0, CellTiter-Glo, qHTS, dose response (AID 1347065; cut-off not given, nearly all actives have AC50 up to about 26 µM;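 note: cells exposed to compound for 48 hours before ATP readout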). The settings on record: CellTiter-Glo ATP luminescence.
Experiment [17] in a line: SU-DIPG-VI glioma cell viability, MIPE4.0 library, CellTiter-Glo luminescence, qHTS (AID 1347066; cut-off not given, nearly all actives have AC50 up to about 30 µM;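 note: cells exposed to compound for 48 hours before readout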). The settings on record: CellTiter-Glo ATP luminescence.
The nature of experiment [18]: SU-DIPG-XXV glioma cell viability, MIPE5.0 library, qHTS (AID 1347068; cut-off not given, nearly all actives have IC50 up to about 30 µM). For orientation: Quantitative high-throughput screening tests each substance at several concentrations.
Where [19] appears, read: stronger effect = lower value, cell number ratio, induced over uninduced.
[20] abbreviates: measured here: relative caspase fold change +Dox/-Dox.
[21] abbreviates: measured here: total cells with miR-34 induction, stronger effect = lower value.
[22] abbreviates: measured here: total cells without miR-34 induction.

Each structure is given as a SMILES string. Values joined by “and” are separate entries in the source; they are usually repeats but may differ in a detail not shown here. Equal values may be shown once. Results filed as inconclusive are left out. Active and inactive are the calls of the source.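 Rule for the calls, unless noted: active = compounds whose cell count with miR-34 switched on is under 0.7 times the count with it off; inactive = the rest.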

On to `O=c1[nH]c2cc(C(F)(F)F)c(N3CCOCC3)cc2n(CP(=O)(O)O)c1=O`, for which the nuclear beta-catenin stimulation is 1.2% (inactive) in experiment [1] (at 10 µM) and -0.5% in experiment [1] (stimulation, at 2 µM). In addition, the insulin secretion stimulation in experiment [2] was 0.85% (inactive). Further, the viability decrease in experiment [3] is 17.9% (inactive). Moreover, in [4], the tube area decrease was -10.1% (inactive). For the same molecule, the GLP1 secretion stimulation in experiment [5] was 1% (inactive). Further, in experiment [6], the inhibition of viability was 6.1% (inactive). The viability decrease (inhibition) is -13.4% (inactive) in experiment [7] and 1.2% (inactive) in experiment [8]. Moreover, in [9], the remaining activity was 126% (inactive). Moreover, the fold change in experiment [10] (setting [19]) was 0.942 (inactive); in experiment [10] (setting [20]) it was 1.52. Also, the cell count in [10] (setting [21]) amounted to 9280; in experiment [10] (setting [22]) it was 9850. Moreover, in experiment [11], the z-score was 0.07 (inactive).

As for `CN=C(NC#N)NCCSCc1csc(N=C(N)N)n1`, the parasite load remaining in experiment [12] was 42.8% (inactive). The viability in experiment [12] worked out at 132%. The nuclear beta-catenin stimulation in experiment [1] (at 10 µM) was -0.6% (inactive); in experiment [1] (stimulation, at 2 µM) it was -1.8%. Moreover, the insulin secretion stimulation in experiment [2] was 0.3% (inactive). Also, the viability decrease in experiment [3] was 5.8% (inactive). The tube area decrease in [4] was 14.5% (inactive). For the same molecule, in experiment [5], the GLP1 secretion stimulation is 0% (inactive). In [6], the inhibition of viability was -2.7% (inactive). For the same molecule, the results for the viability decrease (inhibition) in experiment [7] and in [8] were -14.2% (inactive) and -5.4% (inactive), respectively. Moreover, the remaining activity in experiment [9] was 91.8% (inactive). Also, the fold change in [10] (setting [19]) is 0.914 (inactive) and 0.897 (inactive); in [10] (setting [20]) it was 0.888 and 0.977. Further, the cell count in experiment [10] (setting [21]) was 8420 and 9980; in experiment [10] (setting [22]) it was 9210 and 11100. For the same molecule, the z-score is -0.55 (inactive) in [13] (MELAS cybrid survival, CellTiter-Glo 48 h, stronger effect = higher value); -0.51 in [13] (Rieske KO mouse fibroblast survival, CellTiter-Glo 72 h); 0.35 (inactive) and 0.345 (inactive) in [11].

In the case of `CC1(C)Oc2ccc(C#N)cc2[C@@H](N2CCCC2=O)[C@@H]1O`, the nuclear beta-catenin stimulation in [1] (at 10 µM) was 0.9% (inactive); in experiment [1] (stimulation, at 2 µM), 0.1%. Moreover, the insulin secretion stimulation in experiment [2] was 0.4% (inactive). Also, the viability decrease in experiment [3] was -2.5% (inactive). Moreover, the tube area decrease in experiment [4] is -8.1% (inactive). Besides, in experiment [5], the GLP1 secretion stimulation is 3.2% (inactive). Also, the inhibition of viability in experiment [6] is 17.9% (inactive). Further, the viability decrease (inhibition) in experiment [7] is -2.4% (inactive); in [8], 5.4% (inactive). Also, the remaining activity in experiment [9] is 118% (inactive). For the same molecule, the figures for the fold change in experiment [10] (setting [19]) and in [10] (setting [20]) were 0.905 (inactive) and 1.17, respectively. Moreover, the cell count turned out to be 9250 in experiment [10] (setting [21]) and 10200 in [10] (setting [22]). The z-score in [11] was 0.27 (inactive).

Turning to `CN1CC(=O)N/C1=N/C(=O)Nc1cccc(Cl)c1`, the nuclear beta-catenin stimulation in experiment [1] (at 10 µM) was 0.5% (inactive); in experiment [1] (stimulation, at 2 µM), -0.6%. Moreover, the insulin secretion stimulation in experiment [2] was -2.5% (inactive). For the same molecule, the viability decrease in experiment [3] was -6.65% (inactive). The tube area decrease in experiment [4] was -5.1% (inactive). Moreover, the GLP1 secretion stimulation in [5] is 4.2% (inactive). Besides, in [6], the inhibition of viability is -16.7% (inactive). The figures for the viability decrease (inhibition) in experiment [7] and in experiment [8] were 45.2% (inactive) and 3.8% (inactive), respectively. Besides, the remaining activity in experiment [9] is 109% (inactive). The fold change is 0.899 (inactive) in experiment [10] (setting [19]) and 1.49 in [10] (setting [20]). The values for the cell count in experiment [10] (setting [21]) and in experiment [10] (setting [22]) were 8750 and 9740, respectively. For the same molecule, the z-score in [11] was 0.46 (inactive).

For `Cn1ccc2cc3c(cc21)CCN3C(=O)Nc1cccnc1`, the nuclear beta-catenin stimulation was 0.8% (inactive) in [1] (at 10 µM) and -1.3% in experiment [1] (stimulation, at 2 µM). In experiment [2], the insulin secretion stimulation was -1.4% (inactive). In addition, the viability decrease in experiment [3] was -4.4% (inactive). Also, the tube area decrease in experiment [4] was -4.4% (active). Further, the GLP1 secretion stimulation in experiment [5] was 0.1% (inactive). Besides, the inhibition of viability in experiment [6] was 24.2% (inactive). The viability decrease (inhibition) was 12.7% (inactive) in experiment [7] and -22.3% (inactive) in experiment [8]. Besides, in experiment [9], the remaining activity is 117% (inactive). For the same molecule, the AC50 in experiment [14] is 14.8 µM (active). Besides, the result in [15], in experiment [16], in experiment [17] and in [18] was inactive. Moreover, the fold change was 1.01 (inactive) and 0.974 (inactive) in [10] (setting [19]); 1.08 and 0.723 in experiment [10] (setting [20]). The cell count in experiment [10] (setting [21]) is 11100 and 8340; in [10] (setting [22]) it was 11000 and 8560. Further, the z-score in experiment [11] is 1.23 (inactive) and 0.545 (inactive).

In general, remaining activity refers to the signal under treatment as a percentage of the control signal. By viability is commonly meant a read-out of living cells in per cent, often relative to untreated cells. By AC50 is commonly meant the midpoint of the concentration-response curve, whichever way the signal moves.

These data come from PubChem BioAssay.
